The values below come from ChEMBL document CHEMBL3988442, “University of Dundee, Small-Polar-MMV Screening Library” (2021).

Among all 48,000 compounds or so, about 13,000 (27%) showed an effect of 50% or more. Some of the results follow.

The test system of the experiment is Wolbachia pipientis. Description: Anti-Wolbachia Cell-Based Screen. It counts as functional. More on the design: scale not given: in the data most compounds retested in dose-response had high values. The note with it: 5 µM.
Take `Cc1cc(C)c2c(C(=O)N(C)C)cc(-c3cnc(N)nc3)nc2c1`: the “Percent Effect” value was found to be -4.473%.

Turning to `CNC(=O)N1CCOC(C)(c2cnn(C)c2)C1` (stereo unspecified), the “Percent Effect” value is listed as -1.831%.

In the case of `CS(=O)(=O)N(Cc1ccon1)c1ccc(F)cc1`, the “Percent Effect” value was -1.74%.

For `O=C(N[C@H]1CC[C@H](O)CC1)c1ccc2nc(-c3ccc(F)cc3)cn2c1`, the “Percent Effect” value is -4.798%.

In the case of `CN(C)C(=O)CCS(=O)(=O)Cc1ccn(-c2cccc(F)c2)n1`, the “Percent Effect” value is -10.5%.

Take `O=C(c1cncc(N2CC[C@@]3(O)CCNC[C@H]3C2)n1)N1CCCC1`: the “Percent Effect” value worked out at -7.566%.

In the case of `Cn1nccc1C(=O)N1C[C@@H]2CN(S(C)(=O)=O)CCO[C@@H]2C1`, the “Percent Effect” value is on record as 115.5%.

For `CC(C)C(=O)N1CCC(c2nc(O)cc(-c3ccncc3)n2)CC1`, the “Percent Effect” value is -8.577%.

Regarding `CN(C)S(=O)(=O)N1CCN(c2ccnc(N3CCCCC3)n2)CC1`, the “Percent Effect” value is given as 2.063%.

As for `COc1cc(F)ccc1CC(=O)N1CC[C@H]2C(=O)NCCO[C@H]2C1`, the “Percent Effect” value was -55.09%.

As to `CNc1oc(-c2ccc(S(=O)(=O)N(C)C)o2)nc1C#N`, the “Percent Effect” value is recorded as 100.4%.

Regarding `CC(C)c1nc(C2CCCN(C(=O)c3ccnc(N(C)C)c3)C2)no1` (stereo unspecified), the “Percent Effect” value is on record as -3.864%.

As to `COCCNC(=O)Cn1nc(C(C)C)c2cnn(C(C)(C)C)c2c1=O`, the “Percent Effect” value worked out at -0.4126%.

`COc1ccc(CNC(=O)c2cc3c(nc2O)CCC(C)C3)cc1` (stereo unspecified): the “Percent Effect” value is given as -13.47%.

With `O=C(C1CC=CC1)N1CCc2c(COCc3ccncc3)cncc2C1.O=C(O)C(F)(F)F.O=C(O)C(F)(F)F`, the “Percent Effect” value is -4.118%.

With `COCCn1cc(C(=O)N2CCCC2c2ccc(F)cc2)ccc1=O` (stereo unspecified), the “Percent Effect” value is given as -7.034%.

Consider `Cc1ccc(C(=O)N2CCCC(Nc3ccc(F)cc3)C2)cc1` (stereo unspecified), for which the “Percent Effect” value is -37.46%.

In the case of `Cc1nc(CN2C[C@@H]3CN(C(=O)c4ccoc4C)C[C@@H]3C2)cs1`, the “Percent Effect” value came to 104.4%.

On to `Cc1nnsc1CN(C)Cc1ccc(C(=O)Nc2sccc2C#N)cc1`, for which the “Percent Effect” value is given as -8.441%.

As for `Cc1cccc(C)c1OCCC(=O)N1CCC(c2nncn2C)CC1`, the “Percent Effect” value is reported as 0.8719%.

As to `COCC1CC2(CCN(Cc3ccoc3)CC2)CN1Cc1ccccn1` (stereo unspecified), the “Percent Effect” value is recorded as 97.98%.

Turning to `CCN(CCCNC(=O)c1ccc(C)[nH]c1=O)S(C)(=O)=O`, the “Percent Effect” value is recorded as -16.03%.

On to `CC(NS(=O)(=O)CCCC#N)c1cccc(-n2cccn2)c1` (stereo unspecified), for which the “Percent Effect” value is -70.87%.

For `NC(=O)CSc1ccccc1NC(=O)CC1C=CCC1` (stereo unspecified), the “Percent Effect” value is on record as 119.4%.

Regarding `Cc1nnc2n1CCN(C(C(=O)NC1CC1)c1ccccc1)C2` (stereo unspecified), the “Percent Effect” value is on record as -4.736%.

Turning to `COCCC1(C(=O)O)CCCN(C(=O)c2cnc3c(c2)CCCC3)C1` (stereo unspecified), the “Percent Effect” value was 8.826%.

Regarding `COc1cc2c(cc1CN1C[C@@H](CN3CCOCC3)[C@@H](CO)C1)CCC2`, the “Percent Effect” value is 3.11%.

`Cc1ccc(S(=O)(=O)NC[C@H]2OC[C@@H](NCc3ccncc3)[C@@H]2O)cc1`: the “Percent Effect” value worked out at -4.658%.

Regarding `Fc1cccc(CN2CCC(c3n[nH]c4ncccc34)CC2)c1F`, the “Percent Effect” value is given as -6.364%.

Regarding `COCCNC(=O)NCc1cc(-c2cccs2)n(C2CCCC2)n1`, the “Percent Effect” value was 108.7%.

Take `Cc1cc(C(=O)N2CCCC(C)C2)ccc1NCc1nc(C2CC2)no1` (stereo unspecified): the “Percent Effect” value amounted to 111.9%.

As for `CN(C(=O)Cc1coc(-c2ccccc2)n1)C1(C#N)CCC1`, the “Percent Effect” value was 4.147%.

On to `Cc1nn(C)c(N2CCOCC2)c1CNCc1ccc(C(C)O)cc1` (stereo unspecified), for which the “Percent Effect” value is on record as 111.2%.

`CCC(NC(=O)C1CCN(S(C)(=O)=O)CC1)c1ccc(OC)c(OC)c1` (stereo unspecified): the “Percent Effect” value worked out at -10.24%.

Regarding `CC(C)c1cc(N2CCSCC2)n2nccc2n1`, the “Percent Effect” value was -0.2231%.

For the compound `Fc1ccc(CN2CCc3ncnc(C4CC4)c3CC2)cc1.O=C(O)C(F)(F)F`, the “Percent Effect” value amounted to 98.26%.

`COc1ccc(NC(=O)c2nc3ccccc3n(C)c2=O)c(OC)c1`: the “Percent Effect” value came to 115.5%.

As to `O=C(c1cnc(-c2cnccn2)s1)N1CCCC1Cn1cccn1` (stereo unspecified), the “Percent Effect” value turned out to be 93.62%.

As to `N#CCCN(Cc1cccnc1)C(=O)c1ccn(-c2ccccc2)n1`, the “Percent Effect” value is 1.241%.

As to `Cn1ccc(C(=O)N2CCCC(Cc3cnc4ccccc4c3)C2)n1` (stereo unspecified), the “Percent Effect” value was 126.8%.

`CN(C)CCN1CC[C@H]2[C@@H]1CCN2Cc1ccc2c(c1)OCO2`: the “Percent Effect” value worked out at -11.21%.

As to `COC(=O)CCCN(C)C(c1cccnc1)c1ccc(F)cc1F` (stereo unspecified), the “Percent Effect” value is listed as -20.53%.

As for `Cc1cc(C)n(CC(=O)N2CCCCC2CCN(C)C)c(=O)n1` (stereo unspecified), the “Percent Effect” value turned out to be 101.4%.

Consider `CN(C)[C@@H]1CCN(c2ncccn2)[C@H]1Cc1ccccc1`, for which the “Percent Effect” value is given as -9.311%.

Regarding `Cc1ccc(CN2CCC3(CCCN3S(C)(=O)=O)CC2)s1.O=C(O)C(F)(F)F`, the “Percent Effect” value is on record as -3.179%.

In the case of `Cn1nc2c(cc1=O)CN(CCCOc1ccc(C#N)cc1)CC2`, the “Percent Effect” value is -8.416%.

On to `Cc1nc(C(C)C)sc1C(=O)NS(=O)(=O)c1ccc(C#N)cc1`, for which the “Percent Effect” value is recorded as -14.12%.

Take `Cc1nc(NC(=O)C2(C)CN(C)CCO2)sc1C.Cl` (stereo unspecified): the “Percent Effect” value is given as 123.3%.

`CNC[C@H]1CC[C@H](c2cc(CN(C)C(=O)c3cnccn3)n(C)n2)CC1.Cl`: the “Percent Effect” value is given as 49.34%.

With `Cc1ccc(CN2Cc3nnn(C)c3C(COCC3CC3)C2)o1.O=C(O)C(F)(F)F` (stereo unspecified), the “Percent Effect” value is recorded as 1.722%.

With `Cc1c(C(C)NCc2cnn(C)c2)cnn1-c1ccccc1` (stereo unspecified), the “Percent Effect” value is on record as 2.501%.

`CC[C@H]1COCCN1C(=O)c1cnc(N2CCN(C)CC2)nc1C`: the “Percent Effect” value is recorded as -29.22%.

On to `COc1cc(Br)cc(CNC2CCCNC2=O)c1O` (stereo unspecified), for which the “Percent Effect” value is listed as -10.61%.

Turning to `Cc1noc(C)c1-c1cccc(C2CN(S(=O)(=O)N(C)C)CCO2)n1` (stereo unspecified), the “Percent Effect” value is 137.9%.

For `CC(C)c1ccc(-c2nnn(CCNS(C)(=O)=O)n2)cc1`, the “Percent Effect” value was -15.95%.

Consider `O=C(O)C(F)(F)F.O=C(O)[C@]12CCCN(Cc3ccccc3)C[C@H]1CN(c1ncccn1)C2`, for which the “Percent Effect” value was -10.65%.

Regarding `N#Cc1nccnc1N1CCC(CSc2ccccc2)C1` (stereo unspecified), the “Percent Effect” value is recorded as -2.144%.

Turning to `O=C(NCc1ccco1)c1cc(N2CC[C@@H](O)C2)ccn1`, the “Percent Effect” value is 15.64%.

For the compound `CCC(CNC(=O)NCc1cc[nH]n1)N1CCCC1` (stereo unspecified), the “Percent Effect” value is listed as 2.082%.

As to `Cc1cnn(CCNCc2ccc(OCC(N)=O)cc2)c1`, the “Percent Effect” value is -9.498%.

With `Cn1ccnc1CCNS(=O)(=O)c1ccc(Br)cc1`, the “Percent Effect” value is given as -0.8619%.

As to `Cc1cc(C)c2cc(CNC(C)C)c3nn(C)c(=O)n3c2c1`, the “Percent Effect” value is 117%.

As to `CN(CC1(CO)CC1)C(=O)C1CCC(=O)N(Cc2ccc(Cl)cc2)C1` (stereo unspecified), the “Percent Effect” value is given as -2.442%.

On to `COC(=O)C1CN(Cc2ccc(-c3ccncc3)cc2F)C[C@@H](C)O1` (stereo partly specified), for which the “Percent Effect” value came out at 4.503%.

Take `CCOCCCC(=O)Nc1[nH]nc(-c2ccncc2)c1C`: the “Percent Effect” value came to 17.32%.

As to `COC(=O)c1cc2c(OC)c(C)c(OC)cc2[nH]1`, the “Percent Effect” value is recorded as 95.02%.
